MCL1 BIM primary – inhibitors of MCL1 binding to BIM-BH3, primary screen, biochemical, fluorescence polarization; Induced myeloid leukemia cell differentiation protein Mcl-1 (Homo sapiens), Q07820; GST-MCL1 / FITC-Bim-BH3 fluorescence polarization; AID 2057, 2009; 320,000 tested, 0.68% active; inhibition, % at 10.9 µM;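 active = inhibition above the mean inhibition of all tested compounds plus 3 SD, set per campaign, cut at about 40% in these data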;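 note: 0% = DMSO wells and 100% = unlabeled Bim-BH3 peptide control; higher means more loss of mP so more displacement of Bim peptide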
Mcl1-Bid inh – Mcl-1/Bid binding inhibitors, primary screen, biochemical, TR-FRET, 1536-well | 220,000 tested, 0.97% active | AID 1021, 2008 | inhibition, % at 21.7 µM | Induced myeloid leukemia cell differentiation protein Mcl-1 (Homo sapiens), Q07820 | TR-FRET Mcl-1/Bid-Dy647 peptide binding;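 active = compounds that cut the binding signal by more than half at the single screening dose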;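 note: His-tagged Mcl-1 with europium anti-His antibody binding Bid BH3 peptide; 0% = Mcl-1 plus peptide wells and 100% = peptide-only wells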
GLD-1 TGE inh – GLD-1/TGE RNA complex disruptors, primary screen, biochemical, fluorescence polarization. inhibition, % at 5.96 µM. purified GLD-1 + fluorescein TGE RNA. 320,000 tested, 0.44% active;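 active = percent inhibition above a per-plate cutoff, the plate mean of test compounds plus 3 SD, cut at about 30% in these data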;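 note: 0% = DMSO wells with GLD-1 and probe and 100% = wells lacking GLD-1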
Bcl-xL primary – inhibitors of human Bcl-xL, primary screen, biochemical, fluorescence polarization, HTS | AID 2129, 2009 | inhibition, % at 10.9 µM | 320,000 tested, 0.7% active | GST-Bcl-xL / FITC-Bim BH3 peptide fluorescence polarization;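 active = inhibition above the mean of all tested compounds plus 3 SD, cutoff set per campaign, cut at about 30% in these data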;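 note: 0% = DMSO wells and 100% = unlabeled Bim-BH3 peptide competitor; inhibitors lower millipolarization by displacing the labeled peptide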
Target sequence (Q07817 whole entry, looked up): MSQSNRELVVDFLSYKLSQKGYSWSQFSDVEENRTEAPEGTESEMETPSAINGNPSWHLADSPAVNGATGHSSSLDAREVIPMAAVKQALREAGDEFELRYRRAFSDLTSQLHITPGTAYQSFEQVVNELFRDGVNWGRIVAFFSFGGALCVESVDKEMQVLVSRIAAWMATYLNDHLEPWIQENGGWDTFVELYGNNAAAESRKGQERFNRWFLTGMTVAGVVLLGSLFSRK
Mcl1 Noxa PPI – Mcl-1/Noxa binding inhibitors, primary screen, biochemical, TR-FRET, 1536-well | Induced myeloid leukemia cell differentiation protein Mcl-1 (Homo sapiens), Q07820 | TR-FRET Mcl-1/Noxa peptide binding, 2 h | inhibition, % at 21.7 µM | 220,000 tested, 1.5% active;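 active = compounds that cut the protein-peptide binding signal by more than 50% relative to plate controls in a single-dose test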;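 note: His-tagged Mcl-1 with rhodamine Noxa BH3 peptide and terbium anti-His antibody; 0% = Mcl-1 plus Noxa peptide wells and 100% = peptide-only wells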
Mcl-1 Bim block – inhibitors of Bim peptide binding to Mcl-1, primary screen, biochemical, bead-based flow cytometry, multiplex | Induced myeloid leukemia cell differentiation protein Mcl-1 (Homo sapiens), Q07820 | 190,000 tested, 0.1% active | inhibition, % at 10 µM | Bim peptide-Mcl-1 binding | AID 1009, 2008; in the data active = inhibition above about 40%;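 note: 0% = no compound tracer wells and 100% = peptide blocker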
Bcl-xL conf – Bcl-xL inhibitors blocking Bim BH3 binding, confirmation, counter-screen for MCL1 inhibitor project, biochemical, fluorescence polarization | shares compounds with MCL1 BIM primary | GST-Bcl-xL / FITC-Bim BH3 peptide FP binding | inhibition, % at 10.9 µM | 1,700 tested, 54% active | AID 2166, 2009;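 active = inhibition above a cutoff equal to the mean inhibition of all tested compounds plus 3 SD, cut at about 30% in these data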;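 note: 0% = DMSO wells and 100% = unlabeled Bim BH3 control peptide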
MCL1 BIM confirm – inhibitors of MCL1 binding to BIM-BH3, confirmation, biochemical, fluorescence polarization, triplicate; shares compounds with MCL1 BIM primary; GST-MCL1 / FITC-Bim-BH3 fluorescence polarization; inhibition, % at 10.9 µM; 1,700 tested, 61% active;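 active = inhibition above the average of all tested compounds plus 3 SD, cut at about 40% in these data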;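 note: 0% = DMSO wells and 100% = unlabeled Bim-BH3 control peptide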
GLD1 RNA confirm – GLD-1/TGE RNA binding inhibitors, retest, confirmation, biochemical, fluorescence polarization, triplicate; shares compounds with GLD-1 TGE inh; GLD-1/FL-TGE RNA fluorescence polarization; inhibition, % at 5.96 µM; 550 tested, 10% active;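 active = average inhibition across triplicates above the hit cutoff set in the primary screen, cut at about 32% in these data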;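 note: 0% = GLD-1 with RNA probe and DMSO and 100% = wells lacking GLD-1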
Starred values were filed as active, the others as inactive; nt = no result given; + = active, no number. In the library only some 2.3% were active in any assay of this set; here they are far more common.

SMILES	MCL1 BIM primary	Mcl1-Bid inh	GLD-1 TGE inh	Bcl-xL primary	Mcl1 Noxa PPI	Mcl-1 Bim block	Bcl-xL conf	MCL1 BIM confirm	GLD1 RNA confirm
COc1cc(/C=C2\C(=O)NC(=O)N(c3ccccc3)C2=O)c([N+](=O)[O-])cc1OC	nt	-77.1	nt	nt	20.4	15.0	nt	nt	nt
O=C1NC(=O)N(c2ccc(Cl)cc2)C(=O)/C1=C\c1ccc(Sc2nc3ccccc3[nH]2)o1	73.9*	-2.3	-7.7	58.5*	68.5*	4.0	29.8	64.5*	nt
CCN(C(=O)COC(=O)Cc1ccccc1)c1c(N)n(Cc2ccccc2)c(=O)[nH]c1=O	3.2	nt	-1.5	1.9	nt	nt	nt	nt	nt
CCc1ccc(N2C(=O)NC(=O)/C(=C\c3cc(C)n(-c4cc(C(=O)O)cc(C(=O)O)c4)c3C)C2=O)cc1	6.2	nt	2.0	8.7	nt	nt	nt	nt	nt
CCN1C(=O)NC(=O)/C(=C\c2cn(CC(=O)N3CCCCC3C)c3ccccc23)C1=O (centres undefined)	80.5*	nt	-5.6	104.7*	nt	nt	162.4*	+	nt
Cc1cc(N2CCCC2)ccc1C=C(C#N)C#N	180.1*	-6.0	-70.2	118.8*	-15.4	2.0	85.3*	107.8*	nt
CCNC(=O)NC(=O)C(C)OC(=O)c1c(C)nn(Cc2ccccc2)c1Cl (centres undefined)	10.2	-8.4	3.1	3.9	8.2	-3.0	nt	nt	nt
Cn1cc(/C=C2\C(=O)NC(=O)N(c3ccccc3)C2=O)c2ccccc21	182.0*	nt	-9.7	150.6*	nt	nt	59.7*	64.4*	nt
CCCN1CCc2cccc3c2[C@H]1Cc1ccc(O)c(O)c1-3	46.1*	nt	15.5	32.2*	nt	nt	54.4*	84.7*	nt
CC[C@@H](CO)C1CC2NC3CC4(c5ccccc5N(C)[C@@H]24)C(O)C31 (some centres undefined)	-1.4	nt	6.2	4.9	nt	nt	nt	nt	nt
CN1C(=O)C2C[C@@]3(Br)c4ccccc4N(OOSc4ccccc4)[C@H]3N2C(=O)[C@@H]1Cc1ccccc1 (some centres undefined)	-0.8	nt	32.0*	1.2	nt	nt	nt	nt	2.8
CCN1CCN(c2cc(N3CCCC3)c([N+](=O)[O-])cc2F)CC1	3.3	-8.8	5.8	6.0	25.3	-3.0	nt	nt	nt
COc1ccc2c(c1O)-c1c(OC)c(OC)cc3c1[C@H](C2)N(C)CC3	2.7	nt	-0.5	7.7	nt	nt	nt	nt	nt
CC(=NCCC1=CCCCC1)c1c(O)[nH]c(=O)[nH]c1=O	8.1	-20.3	36.6*	3.9	2.6	1.0	nt	nt	-2.8
COc1ccc(OC)c(N2C(=O)/C(=C/c3ccco3)C(=O)NC2=S)c1	86.7*	nt	9.9	79.9*	nt	nt	70.8*	77.9*	nt
COc1ccc(N/N=C/c2c(O)n(-c3ccc(C)c(C)c3)c(=O)[nH]c2=O)cc1	53.6*	-0.6	-11.9	50.8*	19.0	27.0	11.1	4.8	nt
COC(=O)C1C=C2c3cccc4[nH]cc(c34)CC2N(C)C1 (centres undefined)	nt	-36.4	nt	nt	46.2	nt	nt	nt	nt
O=C(CSC1c2ccccc2-c2ccccc21)N/N=C/c1ccccc1C(=O)O	1.1	0.2	4.5	2.1	16.8	-1.0	nt	nt	nt

Assay outcomes: PubChem, several laboratories
